Screens from PubChem.
Only some compounds are listed: those with a hit (about 3.5% of all), similar ones and a draw of the others.
Bead autofluor: flagged as autofluorescent in microsphere protease counterscreen; compound autofluorescence counterscreen, microsphere flow cytometry; stronger effect = higher value; fluorescence intensity (no concentration beside the values); 360,000 compounds, 3.1% hits; AID 624483; in the data active = fluorescence intensity above about 16000; inconclusive = no clear call, values can overlap the other calls
Anthrax LF prot: Bacillus anthracis LF protease inhibitors, primary screen, biochemical, multiplex microsphere, MLPCN library | Lethal factor (Bacillus anthracis), P15917 | multiplex microsphere protease cleavage assay | inhibition, % at 10 µM | 360,000 compounds, 0.12% hits
BoNT-F LC inh: BoNT/F light chain protease inhibitors, primary screen, biochemical, flow cytometry, MLPCN library | inhibition, % at 10 µM | Botulinum neurotoxin type F light chain protease (Clostridium botulinum) | 360,000 compounds, 0.22% hits | Multiplex microsphere protease cleavage assay; in the data active = inhibition above about 35%, passing the limit was not always enough; inconclusive = no clear call, values can overlap the other calls
BoNT A protease: BoNT/A light chain protease inhibitors, primary screen, biochemical, flow cytometry, MLPCN library; multiplex microsphere protease substrate cleavage; inhibition, % at 10 µM; 360,000 compounds, 0.17% hits; AID 588499, 2011
A number is an active result. Rule as the data show it, unless noted: active = inhibition above about 30%; inconclusive = no clear call, values can overlap the other calls; inactive = below that.

For COc1cc2ncnc(NCc3ccccc3)c2cc1OC the results were Bead autofluor inactive, Anthrax LF prot inactive, BoNT-F LC inh inactive and BoNT A protease inactive.
COc1ccc(S(=O)(=O)N(C)C[C@H]2Oc3ccc(NS(=O)(=O)c4cccs4)cc3C(=O)N([C@H](C)CO)C[C@@H]2C)cc1 was read as Bead autofluor inactive, Anthrax LF prot inactive, BoNT-F LC inh inactive and BoNT A protease inactive.
Screening COCCNCCCCOc1c(Cl)cc(C)cc1Br returned Bead autofluor 20464, Anthrax LF prot inactive, BoNT-F LC inh inactive and BoNT A protease inactive.
`CC1CCN(c2cc(C#N)c(C#N)cc2[N+](=O)[O-])CC1` gave Bead autofluor 23005, Anthrax LF prot inactive, BoNT-F LC inh inactive and BoNT A protease inactive.
Screening O=C(Nc1ccc(F)c(F)c1)C1=COCCO1 returned Bead autofluor inactive, Anthrax LF prot inactive, BoNT-F LC inh inactive and BoNT A protease inactive.
`C=CCSc1nnc(NC(=O)C2CC(=O)N(c3ccc4c(c3)OCCO4)C2)s1` (stereo not drawn) gave Bead autofluor inactive, Anthrax LF prot inactive, BoNT-F LC inh inactive and BoNT A protease inactive.
`CC(NC(=O)c1ccc(Br)cc1)c1ccccc1` (stereo not drawn) gave Bead autofluor inactive, Anthrax LF prot inactive, BoNT-F LC inh inactive and BoNT A protease inactive.
`CCOC(=O)COc1ccc(S(=O)(=O)Nc2ccc(C)cc2)cc1` gave Bead autofluor 20911, Anthrax LF prot inactive, BoNT-F LC inh inactive and BoNT A protease inconclusive.
`CCOC(=O)C1C(=O)NC(SC)=C(C#N)C1c1ccccc1F` (stereo not drawn) gave Bead autofluor 22567, Anthrax LF prot inactive, BoNT-F LC inh inactive and BoNT A protease inactive.
For COc1ccccc1C(=O)N1CCN(CCNC(=O)C(=O)Nc2ccc(Br)c(C)c2)CC1 the results were Bead autofluor inactive, Anthrax LF prot inactive, BoNT-F LC inh inactive and BoNT A protease inactive.
Screening O=C(c1ccccc1)N1N=C(C(F)(F)F)CC1(O)c1ccccc1 (stereo not drawn) returned Bead autofluor inactive, Anthrax LF prot 38, BoNT-F LC inh inactive and BoNT A protease inactive.
For O=C(Nc1cccc2c1CCCC2)c1ccco1 the results were Bead autofluor 20290, Anthrax LF prot inactive, BoNT-F LC inh inactive and BoNT A protease inactive.
For c1ccc(-n2nnnc2SCc2cn3cccnc3n2)cc1 the results were Bead autofluor 23611, Anthrax LF prot inactive, BoNT-F LC inh inactive and BoNT A protease inactive.
COc1cc(C=C2NC(=O)NC2=O)ccc1O was read as Bead autofluor inactive, Anthrax LF prot inactive, BoNT-F LC inh inactive and BoNT A protease inactive.
O=C(c1ccc(F)cc1)N1CCC(N2CCCCCC2)CC1 was read as Bead autofluor 16826, Anthrax LF prot inactive, BoNT-F LC inh inactive and BoNT A protease inactive.
Screening N#C/C(=C\C=C\c1ccccc1)C(=O)Nc1ccccc1 returned Bead autofluor inactive, Anthrax LF prot inactive, BoNT-F LC inh inactive and BoNT A protease inactive.
CC(=O)N1CCN(c2cc(N3CCc4ccccc4C3)c(F)cc2[N+](=O)[O-])CC1 was read as Bead autofluor 17226, Anthrax LF prot inactive, BoNT-F LC inh inactive and BoNT A protease inactive.
For Cc1cccc(CSc2nncc(=O)[nH]2)c1 the results were Bead autofluor inactive, Anthrax LF prot inactive, BoNT-F LC inh inactive and BoNT A protease inactive.
For CCOC(=O)C1(CCOc2ccccc2)CCN(Cc2ccc(F)c(OC)c2)CC1 the results were Bead autofluor inactive, Anthrax LF prot inactive, BoNT-F LC inh 40.3 and BoNT A protease inactive.
For CC(C)CN(C(=O)COC(=O)Cc1n[nH]c(=O)c2ccccc12)C1CCS(=O)(=O)C1 (stereo not drawn) the results were Bead autofluor 21604, Anthrax LF prot inactive, BoNT-F LC inh inactive and BoNT A protease inconclusive.
CCN1CCN(Cc2ccc(OCc3ccccc3)cc2)CC1 was read as Bead autofluor 20089, Anthrax LF prot inactive, BoNT-F LC inh inactive and BoNT A protease inactive.
`COc1ccc(Cl)c(NC(=O)Nc2c(C)n(-c3ccccc3)c(=O)n2C)c1` gave Bead autofluor inactive, Anthrax LF prot inactive, BoNT-F LC inh inactive and BoNT A protease inactive.
For FC(F)(F)c1ccc2c(c1)n(Cc1ccccc1)c1[n+]2CCCCC1 the results were Bead autofluor 20850, Anthrax LF prot inactive, BoNT-F LC inh inactive and BoNT A protease inactive.
Screening Cc1ccc(S(=O)(=O)N2CC(C)N(C(=O)N3CCOCC3)C2)cc1 (stereo not drawn) returned Bead autofluor inactive, Anthrax LF prot inactive, BoNT-F LC inh inactive and BoNT A protease inactive.
Screening O=C(c1cccc(F)c1)N1CCCC(C(=O)N2CCCCCC2)C1 (stereo not drawn) returned Bead autofluor inactive, Anthrax LF prot inactive, BoNT-F LC inh inactive and BoNT A protease inactive.
For CCN1C[C@@H]2[C@@H]3C(=O)N(Cc4ccccc4)C(=O)[C@@H]3[C@](CC)(C1=O)N2C(=O)c1ccccc1 the results were Bead autofluor inactive, Anthrax LF prot inactive, BoNT-F LC inh inactive and BoNT A protease inactive.
Screening Cc1c(C(=O)N2CCN(C)CC2)oc2c1C(=O)CC(C)(C)C2 returned Bead autofluor 21465, Anthrax LF prot inactive, BoNT-F LC inh inactive and BoNT A protease inactive.
O=C(CCn1nnc2ccccc21)NNC(=O)C1CCCCC1 was read as Bead autofluor inactive, Anthrax LF prot inactive, BoNT-F LC inh inactive and BoNT A protease inactive.
For CCN1C(=O)/C(=C/C=C2\N(CC)c3cc(S(=O)(=O)N(C)C)ccc3N2c2ccccc2)SC1=S the results were Bead autofluor inactive, Anthrax LF prot 38.0, BoNT-F LC inh inactive and BoNT A protease 88.9.
`CN(C)C(=O)N1CCN(C(=O)c2ccco2)CC1` gave Bead autofluor inactive, Anthrax LF prot inactive, BoNT-F LC inh inactive and BoNT A protease inactive.
`Cc1ccc(C2OCC3(CO2)COC(c2ccc(C)cc2)OC3)cc1` (stereo not drawn) gave Bead autofluor inactive, Anthrax LF prot inactive, BoNT-F LC inh inactive and BoNT A protease inactive.
`O=C1C2(CCC13COC(c1ccc(O)cc1)OC3)COC(c1ccc(O)cc1)OC2` (stereo not drawn) gave Bead autofluor 22568, Anthrax LF prot inactive, BoNT-F LC inh inactive and BoNT A protease inactive.
Screening CCN(C(=O)COC(=O)c1cc2ccccc2cc1OC)c1c(N)n(Cc2ccccc2)c(=O)[nH]c1=O returned Bead autofluor inactive, Anthrax LF prot inactive, BoNT-F LC inh inactive and BoNT A protease inactive.
`O=c1[nH]c(Cc2ccccc2)nc2c1oc1ccccc12` gave Bead autofluor 21955, Anthrax LF prot inactive, BoNT-F LC inh inactive and BoNT A protease inactive.
Screening Cn1c(CN2CCN(CCO)CC2)c(C#N)c2ccccc21 returned Bead autofluor inactive, Anthrax LF prot inactive, BoNT-F LC inh inconclusive and BoNT A protease inactive.
CCCN1C(=O)C(O)(c2c(C)[nH]c3ccccc23)c2ccccc21 (stereo not drawn) was read as Bead autofluor inactive, Anthrax LF prot inactive, BoNT-F LC inh inactive and BoNT A protease inactive.
Cc1nc(NC(=S)NC(=O)c2ccccc2)sc1C(=O)N(C)C was read as Bead autofluor 21936, Anthrax LF prot inactive, BoNT-F LC inh inactive and BoNT A protease inactive.
